VDR inh: vitamin D3 receptor (human) inhibition. P11473. VDR-SRC2-3 peptide fluorescence polarization, 2 h. Potency, µM, for inactives: max response, negative = inhibition, usual class: inhibitors. actives 0.93% (n = 400,000)
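Fluorescence polarization assay of small-molecule disruption of VDR binding to coregulator peptide SRC2-3. Compounds and controls pin-transferred, then read after 2 h incubation at ambient room temperature.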
KAT2A inh: inhibitors of human GCN5L2 histone acetyltransferase; AID 504327; GCN5L2 HAT assay, ThioGlo1 CoA-SH fluorescence; Potency, µM (series often up to 58.9 µM), for the others: at the highest dose activity change, negative = inhibition, usual class: inhibitors; actives 0.21% (n = 390,000)
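qHTS, 1536-well. 20nM enzyme, pH 7.5 HEPES/EDTA/Tween-20 buffer; 15 min compound preinc., RT. Start: 75uM H3(1-25), 70uM AcCoA, 50uM ThioGlo1. Read Ex340/Em540 at t=0 (autofluorescence flag) and t=20 min.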
TrxR1 substrate: is turned over as a substrate by rat TrxR1. O89049. purified TrxR1 substrate turnover, NADPH consumption readout. Potency, µM (doses to about 114 µM), for inactives: at the highest dose activity change, negative = substrate turnover. actives 0.01% (n = 390,000); also: nearly all actives have a fitted effect of over 50% in size
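Rat TrxR1, dispensed at 90 nM, was prereduced with 400 uM NADPH (final) for 5 min at ~22 deg C, then incubated with compound 15 min before 400 uM selenite. A first-read NADPH fluorescence drop versus no-compound background flagged substrates.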
TrxR1 inh: rat TrxR1 inhibition. O89049. recombinant rTrxR1, NADPH fluorescence consumption, selenite substrate. Potency, µM (top dose mostly 114 µM), for the others: at the highest dose activity change, negative = inhibition, most hits filed as inhibitors. actives 1% (n = 390,000); also: nearly all actives have a fitted effect of over 65% in size
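Rat TrxR1 (90 nM in the dispensed reagent) was pre-reduced with 400 uM NADPH for 5 min at room temperature, then incubated with compound for 15 min. After 400 uM selenite was added, NADPH fluorescence (Ex 340/Em 450 nm) was followed for 8 min.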
* = called active by the depositor; u = inconclusive; x = no result shown; [ ] = dose if it differs, or a comment. A selection: hits, their analogues and other compounds. The true share with any hit is near 1.8%. Calls follow the shape of the dose curve; as a rule, active = well fitted curve in the direction sought with a large enough effect; inconclusive = small, poorly fitted or top-dose-only effect, or another doubt; inactive = no such curve, though single readings can be large; an effect the other way counts as inactive or inconclusive. % is scaled to controls: 0 for no effect and ±100 for the full control effect; potency is read from the fitted curve at half-maximal effect.

SMILES	VDR inh	KAT2A inh	TrxR1 substrate	TrxR1 inh
COc1ccc(C2CC2/C(=N/O)c2ccccc2)cc1 (configuration not stated)	20µM*	-8.7%	-4.6%[57.1 µM]	19.7%[57.1 µM]
Cc1ccc(NS(=O)(=O)c2ccc3[nH]c4c(c3c2)CCCCC4)cc1	24.9%	12.4%	6.0%	22.7%
CCCCCC(=O)NNC1CC(=O)N(c2ccccc2)C1=O (configuration not stated)	-11.3%	2.5%	6.5%	21.6%
NS(=O)(=O)c1ccc(NC2=CC(c3ccc([N+](=O)[O-])cc3)N(c3ccc(S(N)(=O)=O)cc3)C2=O)cc1 (configuration not stated)	-27.3%	-1.0%	-7.1%	50.1µM*
CN(C(=O)c1ccno1)c1nnc(-c2ccccn2)s1	9.2%	3.5%	134.0%	20µM*
Cc1ccc(C2CC(=O)Oc3ccc(O)cc32)cc1 (configuration not stated)	-21.8%	3.1%[88.6 µM]	x	x
Cc1ccc(N2C(=O)CC(Sc3ccccc3C(=O)O)C2=O)cc1C (configuration not stated)	8.5%	2.6%	8.8%	-63.7%
CC(=O)Nc1cccc(C(=O)/C=C/c2ccc(F)cc2)c1	u	-17.9%	9.5%[57.1 µM]	8.0%[57.1 µM]
O=C(N/N=C/c1ccccc1OC(=O)c1ccc2c(c1)OCO2)c1cccc(F)c1	-16.3%	-2.6%	-6.2%[57.1 µM]	13.3%[57.1 µM]
CCOc1ccc(CNS(=O)(=O)c2ccc3[nH]c4c(c3c2)CCCC4)cc1OC	-14.6%	-15.7%	-1.4%	3.3%
COc1ccccc1-n1c(SCC(=O)NC(C)(C)C)nnc1-c1ccco1	17.2%	-3.1%	5.8%	8.91µM*
CNC(=S)NNC(=O)c1cccn(Cc2ccc(Cl)cc2Cl)c1=O	x	0.562µM*	x	x
COC(=O)c1ccc(NC(=O)COc2ccccc2C(=O)Nc2ccccc2)cc1	x	x	5.6%	21.9%
COC1CC2CCC(C)[C@](O)(O2)C(=O)C(=O)N2CCCCC2C(=O)OC(C(C)CC2CCC(O)C(OC)C2)CC(=O)C(C)/C=C(/C)C(O)C(OC)C(=O)C(C)CC(C)C=CC=C/C=C\1C (some centres not stated)	u	-18.4%	x	x
O=C(O)CSc1c2ccccc2cc2ccccc12	70.8µM*	-9.8%	19.3%	15.2%
Cc1noc(/C=C/c2ccco2)c1S(=O)(=O)N1CCC(C(=O)N(C)Cc2ccccc2)CC1	8.7%	-19.0%	-11.8%	70.8µM*
O=C(c1ccccc1)c1ccc2nc(-c3ccco3)c(-c3ccco3)nc2c1	44.7µM*	u	4.7%[57.1 µM]	2.82µM*
CC(=O)c1sc(NC(=O)C2(F)C(F)(F)C(F)(F)C(F)(F)C(F)(F)C2(F)F)nc1C	-6.2%	-9.4%	u	35.5µM*
ICC[n+]1csc2ccccc21	x	x	7.3%[0.0914 µM]	-7.2%
O=C(Cn1c(=O)n(Cc2ccc(F)cc2)c(=O)c2sc3ccccc3c21)Nc1ccc(F)cc1F	8.1%	1.8%	2.7%	13.6%[0.457 µM]
O=C(/C=C/c1cccs1)c1ccc([N+](=O)[O-])cc1	-17.9%	16.5%	-1.8%	12.3%
O=C(NCc1ccc2c(c1)OCO2)c1ccccc1Cl	-15.1%	x	-5.0%	-1.7%
CCOc1ccc(/C=C/c2ccc3ccccc3[n+]2C)cc1OCC	x	x	-12.0%	u
Cc1cccc(N2C(=O)CC(Sc3ccccc3C(=O)O)C2=O)c1 (configuration not stated)	-10.9%	39.2%	-3.3%	56.2µM*
CN(C)S(=O)(=O)c1cccc(NC(=S)N/N=C/c2ccc(O)c(O)c2O)c1	89.1µM*	-19.8%	-7.7%	u
SMILES	VDR inh	KAT2A inh	TrxR1 substrate	TrxR1 inh
CN(C(=O)/C=C/c1ccco1)c1ccccc1C(=O)O	-7.6%	0.6%	-1.7%	28.2µM*
CCN(CC)c1ccc(N=C2C=CC(=O)C=C2NC(C)=O)cc1	70.8µM*	x	10.7%[57.1 µM]	-58.3%
C/C=C/C=C/C(=O)N1CC2(CC(c3cccc(NC(=O)/C=C/C)c3)=NO2)C[C@@H]1C(N)=O (some centres not stated)	-11.4%	-2.3%	5.3%	u
Cc1cccc(OCCOc2ccccc2C=C(C#N)C#N)c1	50.1µM*	-4.2%	1.3%	2.82µM*
c1cc(C(c2nnnn2C2CCCC2)N2CCOCC2)ccn1 (configuration not stated)	-9.5%	-12.3%	7.4%	14.1µM*
Cc1cc(Cn2cnc3c(cnn3C(C)(C)C)c2=O)ccc1F	x	x	1.0%	13.3%
C=C1C=C(C)n2ncc(C(=O)Nc3cccc4cnccc34)c2N1	x	x	2.1%	15.4%
O=[N+]([O-])c1cccc(C2Nc3cccc4cccc(c34)N2)c1	-7.9%	37.5%	-8.3%	50.1µM*
O=C(NCCc1ccccc1)c1nnc(CS(=O)(=O)c2ccccc2)o1	-4.4%	4.47µM*	8.5%[57.1 µM]	28.5%[57.1 µM]
Cn1cnc([N+](=O)[O-])c1Sc1nc(N)nc2c1ncn2Cc1ccccc1	7.0%	x	-7.6%	6.31µM*
